This is a sample that favours compounds with a hit; in the whole collection about 10% have one here.
VP16 counter: counter-screen for ROR gamma inhibitors: Gal4-VP16 reporter. Drosophila S2 Gal4-VP16 UAS-luciferase, luminescence, 20 h. Potency, µM (top dose mostly 53.6 µM), actives largely listed as inhibitors. 310,000 compounds, 3.5% hits;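 note: Gal4-VP16 expression switched on by copper sulfate through the metallothionein promoter; nearly all actives have a fitted effect of over 50% in size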
KB-3-1 cytotox: KB-3-1 parental cell cytotoxicity. KB-3-1 viability, CellTiter-Glo ATP luminescence, 72 h. Potency, µM (titrated, usually from 46.1 µM), actives largely listed as cytotoxic. 400,000 compounds, 1.4% hits; note: nearly all actives have a fitted effect of over 60% in size
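Cytotoxicity in the drug-sensitive parental line KB-3-1 was scored as loss of CellTiter-Glo luminescence following 72 h incubation with compound. Values come from curve fitting of normalized concentration-response data.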
SW480 rerep: inducers of DNA re-replication in SW480 colon cancer cells. SW480 DNA re-replication, Hoechst DNA content imaging, 48 h. Potency, µM (top dose mostly 46.1 µM), most hits filed as activators. 340,000 compounds, 1.8% hits; note: nearly all actives have a fitted effect of over 55% in size
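Compounds, transferred as 23 nL by pin tool, were incubated with cells for 48 hr; DNA content per nucleus was then quantified by Hoechst staining and fluorescence plate imaging.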
RORg inh: inhibitors of mouse ROR gamma transcriptional activity; P51450; Drosophila S2 Gal4-RORgamma UAS-luciferase reporter, 20 h; Potency, µM (highest dose often 53.6 µM), hits mostly inhibitors; 310,000 compounds, 5.4% hits; note: nearly all actives have a fitted effect of over 60% in size
Target sequence (P51450 whole entry, looked up, the tested form may be a part): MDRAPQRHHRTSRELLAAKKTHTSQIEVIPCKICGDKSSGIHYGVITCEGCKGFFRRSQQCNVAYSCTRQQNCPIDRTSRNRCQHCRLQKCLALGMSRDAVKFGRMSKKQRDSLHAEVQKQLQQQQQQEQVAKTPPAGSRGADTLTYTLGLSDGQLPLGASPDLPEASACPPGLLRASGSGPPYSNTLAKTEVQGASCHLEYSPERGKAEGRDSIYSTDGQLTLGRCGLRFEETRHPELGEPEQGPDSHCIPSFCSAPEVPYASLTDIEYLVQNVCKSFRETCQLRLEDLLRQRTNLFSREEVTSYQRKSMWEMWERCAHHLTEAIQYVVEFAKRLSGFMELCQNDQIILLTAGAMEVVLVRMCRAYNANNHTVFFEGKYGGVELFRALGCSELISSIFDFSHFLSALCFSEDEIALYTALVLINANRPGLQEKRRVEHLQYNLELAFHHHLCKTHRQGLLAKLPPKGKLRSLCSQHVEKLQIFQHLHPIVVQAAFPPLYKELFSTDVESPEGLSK
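Stable Schneider cell line, Gal4 DNA-binding domain fused to ROR gamma, UAS-luciferase. Cmpd 1 hr RT → CuSO4 700 uM final → 20 hr RT → luciferase reagent 10 min → luminescence.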
KB-V1 MDR tox: kills drug-selected multidrug resistant KB-V1 cells; KB-V1 MDR cells viability, CellTiter-Glo, 72 h; Potency, µM (highest dose often 46.1 µM), most hits filed as cytotoxic; 400,000 compounds, 3.4% hits; note: nearly all actives have a fitted effect of over 60% in size
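In this primary screen, KB-V1 cells overexpressing P-gp are incubated with library compounds (lowest to highest concentration) for 72 h at 37 degrees C before a luminescent ATP viability read.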
MCF10A rereplic: DNA re-replication induction in MCF 10a cells. 350,000 compounds, 2.9% hits. Potency, µM (highest dose often 46.1 µM), usual class: activators. AID 624296. MCF 10A DNA re-replication, Hoechst nuclear intensity, 48 h; note: nearly all actives have a fitted effect of over 50% in size
A number is an active result; ! = not active in a repeat; [ ] = dose if it differs, or a comment. Calls come from the whole dose curve; as a rule, active = well fitted curve in the direction sought with a large enough effect; inconclusive = small, poorly fitted or top-dose-only effect, or another doubt; inactive = no such curve, though single readings can be large; an effect the other way counts as inactive or inconclusive.

COc1cc(CC(=O)NC2CCCc3ccccc32)cc(OC)c1OC (stereo not given) was read as VP16 counter inactive, KB-3-1 cytotox inactive, SW480 rerep inactive, RORg inh inactive, KB-V1 MDR tox inconclusive and MCF10A rereplic inactive.
For Cc1cc2oc(=O)c(CC(=O)NCCCN(C)C)c(C)c2c2occ(C(C)(C)C)c12 the results were VP16 counter inconclusive, KB-3-1 cytotox inconclusive, SW480 rerep 9.2µM, RORg inh inactive, KB-V1 MDR tox inconclusive and MCF10A rereplic inconclusive.
For CCOC(=O)N1CCN(Cc2nc3cc(NC(=O)C(C)C)ccc3n2C(C)C)CC1 the results were KB-3-1 cytotox 0.65µM and KB-V1 MDR tox inactive.
Screening CN[C@H]1C[C@@H](c2ccccc2)N(C(C)=O)C[C@H]1CO returned KB-3-1 cytotox inactive and KB-V1 MDR tox inactive.
Cc1nc(NC(=O)c2ccc(F)cc2)sc1C(=O)Nc1ccc2c(c1)CCC2 was read as VP16 counter inconclusive, KB-3-1 cytotox inactive, SW480 rerep inconclusive, RORg inh inconclusive, KB-V1 MDR tox inactive and MCF10A rereplic inactive.
Screening CN(C)CCNC(=O)c1cc2c(s1)-c1ccc(Cl)cc1SC2 returned VP16 counter inconclusive, KB-3-1 cytotox inconclusive, SW480 rerep inconclusive, RORg inh 10µM, KB-V1 MDR tox inactive and MCF10A rereplic 20.6µM.
Screening COc1ccc(CN(C)CCCn2cnc3c(OC)ncnc32)cc1OC returned KB-3-1 cytotox inconclusive and KB-V1 MDR tox inactive.
Screening CCCN(CCC)C(=O)Cn1c(=O)n(-c2ccccc2)c(=O)c2c3c(sc21)CCCC3 returned KB-3-1 cytotox inactive and KB-V1 MDR tox inactive.
`CNc1nc2ccccc2n1/N=C/c1cccc(OC)c1OC` gave VP16 counter inactive, KB-3-1 cytotox inactive, SW480 rerep inactive, RORg inh 13µM, KB-V1 MDR tox 8.2µM and MCF10A rereplic inactive.
For Cc1cc(C)c(C)c(C(=O)CSc2nnc(-c3ccc4[nH]c(C)c(C)c4c3)o2)c1C the results were VP16 counter inconclusive, KB-3-1 cytotox inactive, SW480 rerep inconclusive, RORg inh inconclusive, KB-V1 MDR tox inconclusive and MCF10A rereplic 13µM.
Screening CCCNC(=O)Cn1nc(-c2ccccc2OC)ccc1=O returned KB-3-1 cytotox inactive and KB-V1 MDR tox inactive.
Screening COc1ccc(-c2cc(=O)c3ccc(O)cc3o2)cc1 returned VP16 counter inactive, KB-3-1 cytotox inactive, SW480 rerep inactive, RORg inh inactive, KB-V1 MDR tox inactive and MCF10A rereplic inactive.
Screening COc1ccccc1OCC(=O)NNC(=O)CCCC(=O)NNC(=O)COc1ccccc1OC returned VP16 counter inactive, KB-3-1 cytotox inactive, SW480 rerep inactive, RORg inh inactive[1.91 µM], KB-V1 MDR tox inactive and MCF10A rereplic inactive.
For COc1ccc(Cn2c(=N)c(C(=O)NCC3CCCO3)cc3c(=O)n4ccccc4nc32)cc1 (stereo not given) the results were VP16 counter inactive, KB-3-1 cytotox inactive, SW480 rerep inconclusive, RORg inh inactive, KB-V1 MDR tox inactive and MCF10A rereplic 15µM.
For O=C(NCc1ccccc1Cl)c1ccc(Cn2cc(C(F)(F)F)ccc2=O)cc1 the results were VP16 counter inactive, KB-3-1 cytotox inactive, SW480 rerep inactive, RORg inh inactive, KB-V1 MDR tox 6.5µM and MCF10A rereplic inactive.
`COc1ccc(C(=O)C[C@@H]2OC[C@H](Cc3ccccc3)N2S(=O)(=O)c2ccc(C)cc2)cc1OC` gave KB-3-1 cytotox inactive and KB-V1 MDR tox inconclusive.
O=C(Nc1ccc2ccccc2c1)c1nc(S(=O)(=O)Cc2ccccc2F)ncc1Cl was read as KB-3-1 cytotox inactive and KB-V1 MDR tox inactive.
`CC(C)(C)C(=O)Cn1ncc(Br)c(Br)c1=O` gave VP16 counter inactive[10 µM], KB-3-1 cytotox 10µM, SW480 rerep 7.3µM, RORg inh inconclusive, KB-V1 MDR tox inactive and MCF10A rereplic 5.8µM.
Screening COc1ccc(CNC(=O)COc2ccc(OC)cc2)cc1 returned VP16 counter inactive, KB-3-1 cytotox inactive, SW480 rerep inactive, RORg inh inactive, KB-V1 MDR tox inactive and MCF10A rereplic inactive.
For COC(=O)C/C=C/C(C)C(OC)c1ccccc1Br (stereo not given) the results were VP16 counter inactive[10 µM] and RORg inh inactive[10 µM].
Screening COC(=O)c1cc2sccc2n1Cc1c(C)cc(C)cc1C returned KB-3-1 cytotox inactive and KB-V1 MDR tox inactive.
`O=C(NCc1ccco1)c1ccc(COc2cccc3ccccc23)cc1` gave VP16 counter inactive, KB-3-1 cytotox inactive, SW480 rerep inconclusive, RORg inh inconclusive, KB-V1 MDR tox 20.6µM and MCF10A rereplic inactive.
For CC(C)(C)c1cc(CCC(=O)N2CCC2)cc(C(C)(C)C)c1O the results were VP16 counter inactive, KB-3-1 cytotox inactive, SW480 rerep inactive, RORg inh 12.6µM, KB-V1 MDR tox inactive and MCF10A rereplic inactive.
`CN(C)c1ccc(/C=C(\C#N)C(=O)c2ccccc2)cc1` gave VP16 counter inactive, KB-3-1 cytotox inactive, SW480 rerep inactive, RORg inh inconclusive, KB-V1 MDR tox inactive and MCF10A rereplic inactive.
CCOC(=O)c1c(C)oc2c(F)c(F)c(F)c(F)c2c1=O was read as VP16 counter inactive, KB-3-1 cytotox inconclusive, SW480 rerep inconclusive, RORg inh inconclusive, KB-V1 MDR tox inconclusive and MCF10A rereplic 6.51µM.
O=C(Nc1nc(-c2ccccn2)cs1)C1CCCC1 was read as VP16 counter inconclusive, KB-3-1 cytotox inactive, SW480 rerep inactive, RORg inh 8.91µM, KB-V1 MDR tox inconclusive and MCF10A rereplic inactive.
Screening CCOc1ccc2nc(SC3CC(=O)N(c4ccccc4)C3=O)sc2c1 (stereo not given) returned VP16 counter 13µM, KB-3-1 cytotox inactive, SW480 rerep inconclusive, RORg inh 10µM, KB-V1 MDR tox inactive and MCF10A rereplic inconclusive.
For COc1ccc(C2C=C(C34CC5CC(CC(C5)C3)C4)NC(=S)N2)cc1OC (stereo not given) the results were VP16 counter 1.6µM, KB-3-1 cytotox inactive, SW480 rerep inconclusive, RORg inh 1.3µM, KB-V1 MDR tox 18µM and MCF10A rereplic inactive.
Screening COc1ccc(CN2CC[C@H]3C=CC[C@@H](C(=O)Nc4nccs4)[C@H]3C2=O)cc1OC returned KB-3-1 cytotox inactive and KB-V1 MDR tox inactive.
